Drawing on PubChem BioAssay, this text covers z-score and composite z-score for nine compounds.

Assay [1] can be described thus: compound effects on lung adenocarcinoma cell viability – A549, calcein-AM fluorescence, 48 h, basal, profiling panel (AID 1162). Also: test concentration not given here. Conditions: higher = more signal.
The nature of assay [2]: compound effects on differentiated 3T3-L1 adipocyte viability – cell-based, 3T3-L1 adipocytes, calcein-AM fluorescence, 48 h, basal, profiling panel (AID 1163). Also: test concentration not given here. Conditions: 3T3-L1 adipocytes viability, higher = more signal.
The nature of assay [3]: compound effects on hepatocellular carcinoma cell viability – HepG2, calcein-AM fluorescence, 48 h, basal, profiling panel (AID 1164). Also: test concentration not given here. The following applies: higher = more signal.
Assay [4] in a line: compound effects on multiple myeloma cell viability – MM1S, calcein-AM fluorescence, 48 h, basal, profiling panel (AID 1165). Also: test concentration not given here. Conditions: higher = more signal.
Assay [5] can be described thus: calcein-AM signal in unstimulated myeloma cells – cell-based, calcein-AM fluorescence, 48 h, PK04 Diversity Set, profiling panel (AID 1166).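 Also: cells grown under basal conditions without added stimulus; test concentration not given here.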 Conditions: RPMI8226 myeloma viability, higher = more signal.
A short description of assay [6]: JC-1 mitochondrial signal, unstimulated HepG2 cells – cell-based, JC-1 fluorescence, 24 h, 100 nL compound, profiling panel (AID 1167). Also: test concentration not given here. Conditions: HepG2 mitochondrial potential, higher = more signal.
The nature of assay [7]: JC-1 mitochondrial signal, unstimulated adipocytes – cell-based, JC-1 fluorescence, 3T3-L1 adipocytes, 24 h, 100 nL compound, profiling panel (AID 1168). Also: test concentration not given here. Conditions: JC-1 mitochondrial fluorescence, higher = more signal, called active from +8 up or from −8 down.
Assay [8] can be described thus: JC-1 mitochondrial signal, unstimulated myeloma cells – cell-based, JC-1 fluorescence, RPMI8226, 24 h, 100 nL compound, profiling panel (AID 1169). Also: test concentration not given here. The following applies: JC-1 mitochondrial potential fluorescence, higher = more signal.
Assay [9] can be described thus: JC-1 mitochondrial signal, unstimulated MM1S myeloma – cell-based, JC-1 fluorescence, 24 h, 100 nL compound, profiling panel (AID 1170). Also: test concentration not given here. Conditions: MM1S mitochondrial potential, higher = more signal.
The nature of assay [10]: resazurin metabolic signal in A549 cells – cell-based, resazurin fluorescence, 24 h, PK04 Diversity Set, profiling panel (AID 1171). Also: test concentration not given here. The following applies: A549 viability, higher = more signal, called active from +8 up or from −8 down. (In general: The colour change of resazurin is a common sign of viable cells or microbes.)
The nature of assay [11]: resazurin metabolic signal in HepG2 cells – cell-based, resazurin fluorescence, 24 h, PK04 Diversity Set, profiling panel (AID 1172). Also: test concentration not given here. The following applies: HepG2 viability, higher = more signal.
A short description of assay [12]: budding yeast growth changes without added modifier – OD600, strain BY4716, 24 h, basal condition, primary screen (AID 1173). The following applies: S. cerevisiae BY4716 growth, OD600, 24 h; higher = more signal, called active from +8 up or from −8 down.
Assay [13] in a line: viability profiling in MM1S myeloma cells – cell-based, resazurin fluorescence, basal, 24 h, PK04 Diversity Set, profiling panel (AID 1174). Also: test concentration not given here. Conditions: higher = more signal, called active from +8 up or from −8 down.
Assay [14] concerns the target Dihydroorotate dehydrogenase (quinone), mitochondrial (Plasmodium falciparum (isolate 3D7)) (UniProt Q08210). The assay can be described thus: inhibition of P. falciparum DHODH – biochemical, C-terminal His tag, absorbance 600 nm, primary screen (AID 1175).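 Also: recombinant parasite enzyme with a five histidine tag at its C terminus; test concentration not given here.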 The following applies: PfDHODH enzyme, DCIP absorbance 600 nm; higher = more signal, called active from +8 up or from −8 down.

The nature of assay [15]: inhibition of PAO1 biofilm formation – strain PAO1, LB-PBS medium, absorbance 600 nm, primary screen (AID 1176). Also: test concentration not given here. Conditions: P. aeruginosa PAO1 growth/biofilm, A600, 12 h; higher = more signal.
Assay [16] in a line: growth modulation of vineyard yeast isolate – strain RM11-1a, OD600, basal, 24 h, primary screen (AID 1177).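 Also: cultures grown under basal conditions with no added stressor; test concentration not given here.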 Conditions: S. cerevisiae RM11-1a growth, OD600, 24 h; higher = more signal, called active from +8 up or from −8 down.
A short description of assay [17]: growth of efflux-deficient E. coli DRC39 – strain DRC39, OD650, 24 h, E. coli filamentation inducers, primary screen (AID 1178).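 Also: growth measured as culture turbidity by optical density at 650 nm; test concentration not given here.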 The following applies: E. coli DRC39 acrAB, higher = more signal, called active from +8 up or from −8 down.
A short description of assay [18]: growth of efflux-deficient E. coli DRC39 – strain DRC39, OD650, 48 h, E. coli filamentation inducers, primary screen (AID 1179).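 Also: screen aims at cell division blockers that make cells filament.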 The following applies: E. coli DRC39 delta-acrAB growth, higher = more signal, called active from +8 up or from −8 down.
Assay [19] is described as follows: viability profiling in RPMI8226 myeloma cells – cell-based, resazurin fluorescence, basal, 24 h, PK04 Diversity Set, profiling panel (AID 1180).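 Also: RPMI8826 multiple myeloma cell line at 5000 cells per well; test concentration not given here.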 The following applies: higher = more signal.
For assay [20], the target named is E3 ubiquitin-protein ligase XIAP (Homo sapiens) (UniProt P98170). The assay can be described thus: small molecules binding XIAP protein – biophysical, small-molecule microarray, fluorescence 635 nm, primary screen (AID 1181).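 Also: score merges 667 nm emission and signal to noise over triplicate slides.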 Conditions: higher = more signal.

Activity calls are given as the source filed them. Unless noted, no rule for the calls is given here.

Sequence of E3 ubiquitin-protein ligase XIAP (Homo sapiens) (P98170 whole entry, looked up): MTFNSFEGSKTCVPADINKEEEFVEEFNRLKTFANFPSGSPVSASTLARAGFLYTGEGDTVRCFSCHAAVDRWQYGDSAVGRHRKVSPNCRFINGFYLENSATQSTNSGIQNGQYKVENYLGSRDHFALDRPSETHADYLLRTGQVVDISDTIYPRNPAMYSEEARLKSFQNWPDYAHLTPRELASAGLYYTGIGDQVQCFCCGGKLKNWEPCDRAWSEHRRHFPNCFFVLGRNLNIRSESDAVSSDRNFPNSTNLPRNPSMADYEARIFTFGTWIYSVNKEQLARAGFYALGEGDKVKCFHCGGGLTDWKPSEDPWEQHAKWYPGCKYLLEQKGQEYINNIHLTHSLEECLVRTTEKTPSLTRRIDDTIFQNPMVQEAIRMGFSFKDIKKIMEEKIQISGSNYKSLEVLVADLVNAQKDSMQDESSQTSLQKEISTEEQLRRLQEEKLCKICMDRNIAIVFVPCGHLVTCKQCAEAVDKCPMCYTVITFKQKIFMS
Sequence of Dihydroorotate dehydrogenase (quinone), mitochondrial (Plasmodium falciparum (isolate 3D7)) (Q08210 whole entry, looked up): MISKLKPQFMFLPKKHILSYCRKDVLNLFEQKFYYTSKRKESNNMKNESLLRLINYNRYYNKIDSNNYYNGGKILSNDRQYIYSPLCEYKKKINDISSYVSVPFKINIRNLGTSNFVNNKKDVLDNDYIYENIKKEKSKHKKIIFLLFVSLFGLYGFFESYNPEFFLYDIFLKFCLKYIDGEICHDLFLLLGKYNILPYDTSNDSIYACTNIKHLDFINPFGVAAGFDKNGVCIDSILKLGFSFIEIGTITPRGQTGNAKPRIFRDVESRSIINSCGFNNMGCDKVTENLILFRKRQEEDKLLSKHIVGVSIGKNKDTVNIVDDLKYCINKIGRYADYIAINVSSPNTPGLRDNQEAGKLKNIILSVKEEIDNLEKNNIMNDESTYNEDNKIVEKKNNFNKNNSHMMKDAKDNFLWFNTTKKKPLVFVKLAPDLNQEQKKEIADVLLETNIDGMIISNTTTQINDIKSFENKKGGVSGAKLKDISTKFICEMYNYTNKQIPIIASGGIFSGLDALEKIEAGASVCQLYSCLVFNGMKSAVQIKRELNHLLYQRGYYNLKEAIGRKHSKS

In the case of `O=C1C2C=CC(C(O)c3ccc(-c4ccccc4)s3)N(n3cnnc3)C2C(=O)N1Cc1ccccc1` (stereo not given), the z-score in assay [1] was -0.787; in assay [2], -0.293; in [3], -0.638; in assay [4], -0.593; in [5], -1.87; in [6], -0.666. Also, the z-score is -0.878 (inactive) in assay [7]; -0.128 in [8]; 0.871 in [9]; -1 (inactive) in assay [10]; -0.295 in assay [11]; 1.07 (inactive) in assay [12]. In addition, the z-score in [13] was -0.559 (inactive); in [15] it was 0.092 (inactive); in assay [16], 0.766 (inactive); in [17] it was -0.27 (inactive); in assay [18], -0.0301 (inactive); in assay [19] it was -0.259. For the same compound, the composite z-score in assay [14] is 0.267 (inactive); in assay [20], 0.296.
Turning to `CC(C)CNC(=O)[C@@]1(c2ccc([N+](=O)[O-])cc2)CC(=O)N(CC23CC4CC(CC(C4)C2)C3)[C@@H]1c1ccc(CO)cc1`, the z-score in [1] was -0.642; in [2], 1.57; in assay [3] it was -0.715; in assay [4], -2.68; in assay [5], -3.66; in [6], 0.0331. Also, the z-score in assay [7] is 0.226 (inactive); in assay [8] it was -1; in assay [9], 0.857; in assay [10], -2.47 (inactive); in assay [11] it was -1.69; in assay [12], -0.565 (inactive). In addition, the z-score in assay [13] is -2.08 (inactive); in assay [15], 0.913 (inactive); in assay [16], -0.813 (inactive); in assay [17], 0.629 (inactive); in assay [18], 1.25 (inactive); in [19] it was -3.32. Also, the composite z-score is -1.23 (inactive) in assay [14] and -0.193 in [20].
In the case of `CCOC(=O)C[C@H]1[C@H](OC(=O)c2ccc(C(=O)c3ccccc3)cc2)[C@@H](NC(=O)C2CCCCC2)c2cc(OCCCO)ccc2N1C(=O)c1ccccc1`, the z-score in assay [1] is -0.195; in [2], -0.589; in assay [3] it was 0.431; in [4] it was -1.21; in assay [5], -0.681; in [6] it was 1.4. Further, the z-score in assay [7] is -0.355 (inactive); in assay [8], 0.0249; in [9] it was -0.0847; in [10], 0.352 (inactive); in assay [11], -0.341; in assay [12] it was -0.153 (inactive). The z-score in assay [13] is -0.239 (inactive); in assay [15], 0.0186 (inactive); in assay [16] it was -0.3 (inactive); in assay [17] it was -0.715 (inactive); in [18], -0.549 (inactive); in assay [19], -0.125. The composite z-score was -1.06 (inactive) in assay [14] and -0.145 in assay [20].
Regarding `CCC[C@@H]1C=C(C(=O)O)[C@H](c2ccc(C)cc2)N1S(=O)(=O)c1ccc(C)cc1`, the z-score in assay [1] was -0.85; in [2] it was 0.216; in assay [3], -0.522; in assay [4] it was -0.0213; in [5] it was 0.101; in [6], -0.584. The z-score in assay [7] was -0.119 (inactive); in assay [8] it was -0.131; in assay [9], -0.166; in [10] it was -0.112 (inactive); in [11], -0.795; in assay [12], 0.0188 (inactive). Further, the z-score in [13] was -0.522 (inactive); in assay [15] it was 0.89 (inactive); in assay [16] it was -0.213 (inactive); in assay [17], -0.591 (inactive); in assay [18], 0.0595 (inactive); in assay [19], -2.01. Moreover, the composite z-score in assay [14] was -0.0451 (inactive); in assay [20], 0.22.
Take `COCCOC(=O)N1C(=O)[C@@]2(c3cc(C#CCNC(N)=O)ccc31)[C@H](c1ccc(O)cc1)N1[C@H](c3ccccc3)[C@H](c3ccccc3)OC(=O)[C@H]1[C@@H]2C(=O)Nc1nc2ccccc2s1`: the z-score is 1.7 in assay [1]; 0.663 in assay [2]; 0.461 in assay [3]; 0.553 in assay [4]; -0.397 in assay [5]; -2.95 in [6]. The z-score in [7] was 1.56 (inactive); in [8], -1.03; in assay [9] it was 0.189; in [10] it was 1.69 (inactive); in assay [11] it was 1.51; in assay [12], -2.16 (inactive). For the same compound, the z-score is 1.38 (inactive) in [13]; 3.22 (inactive) in [15]; -2.47 (inactive) in assay [16]; 2.74 (inactive) in [17]; 2.74 (inactive) in [18]; 0.803 in [19]. Also, the composite z-score in [14] is -1.96 (inactive); in assay [20], -0.115.
With `CC(=O)Nc1cc(Br)ccc1C(=O)O`, the z-score is 0.665 in [1]; 0.747 in [2]; 0.332 in assay [3]; -0.906 in [4]; -0.178 in assay [5]; -0.598 in assay [6]. Besides, the z-score in assay [7] is -0.672 (inactive); in [8], -0.685; in [9], 1.05; in assay [10], -0.243 (inactive); in [11], -0.128; in assay [12], 0.311 (inactive). Also, the z-score was 0.161 (inactive) in [13]; -0.103 (inactive) in assay [15]; -0.129 (inactive) in assay [16]; -0.141 (inactive) in assay [17]; -0.535 (inactive) in [18]; 0.357 in assay [19]. The composite z-score was -0.398 (inactive) in assay [14] and -0.239 in [20].
`CC(C)CNC(=O)[C@@]1(c2ccc([N+](=O)[O-])cc2)CC(=O)N(CC23CC4CC(CC(C4)C2)C3)[C@@H]1c1ccc(CO)cc1I`: the z-score in assay [1] is -0.394; in assay [2] it was 0.604; in [3], -3.4; in assay [4] it was -3.83; in assay [5], -4.32; in assay [6] it was 1.47. Moreover, the z-score is -0.744 (inactive) in assay [7]; -0.948 in assay [8]; -0.674 in assay [9]; -2.77 (inactive) in [10]; -2.55 in [11]; 0.431 (inactive) in assay [12]. The z-score in [13] was -2.77 (inactive); in assay [15] it was 1.9 (inactive); in assay [16] it was 1.69 (inactive); in assay [17], -0.507 (inactive); in assay [18], -0.91 (inactive); in [19], -3.94. For the same compound, the composite z-score in [14] was 0.989 (inactive); in assay [20], -0.144.
For the compound `O=C1OCCC=C[C@H]2OC34C=CCN(Cc5ccccc5)C(=O)[C@H]3N(CCCCCO)C(=O)[C@@H]4C12` (stereo not given in full), the z-score in assay [1] was 0.412; in assay [2] it was -0.0568; in assay [3], 0.889; in assay [4], 1.81; in [5], 0.593; in [6] it was 0.756. The z-score was 0.498 (inactive) in assay [7]; 0.231 in assay [8]; -0.967 in assay [9]; 0.872 (inactive) in assay [10]; 1.12 in assay [11]; -0.266 (inactive) in assay [12]. For the same compound, the z-score was 1.61 (inactive) in assay [13]; 0.357 (inactive) in assay [15]; 0.484 (inactive) in assay [16]; 1.24 (inactive) in assay [17]; 0.927 (inactive) in assay [18]; 1.4 in [19]. In addition, the composite z-score in [14] was -1.12 (inactive); in assay [20] it was 0.13.
For `Cc1ccc([C@H]2C(C(=O)O)=C[C@@H](C)N2S(=O)(=O)c2ccc(C)cc2)cc1`, the z-score in [1] is -0.464; in assay [2], 0.644; in assay [3], -0.173; in assay [4] it was -1.35; in [5] it was -0.808; in assay [6], -1.15. The z-score in [7] was -0.642 (inactive); in assay [8], -0.187; in assay [9] it was 0.249; in [10], -0.16 (inactive); in [11], -0.534; in assay [12], -0.704 (inactive). Besides, the z-score in assay [13] is -0.612 (inactive); in [15] it was -0.0322 (inactive); in [16], -0.211 (inactive); in assay [17] it was -0.654 (inactive); in [18] it was -0.444 (inactive); in assay [19], -1.52. Besides, the composite z-score in assay [14] is -0.377 (inactive); in assay [20], 0.254.
